# From PubChem
# Sampled rows, rich in hits. Any-hit rate of the full collection: about 3.8%.
# Bfl-1 A1 inh: inhibitors of the anti-apoptotic protein A1, read as caspase activation; 330,000 compounds, 0.066% hits; MEF A1-2A-BIM cells, Caspase-Glo 3/7 luminescence, 3 h; percent of clofoctol response, vehicle zero; caspase activation, % (no concentration beside the values); AID 2462;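 active = over half of replicate activation scores above 10%, or exactly half above 10 with the replicate mean above 10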
# Mdm2-MdmX inh: inhibitors of human Mdm2/MdmX interaction; O15151+Q00987; SaOS-2 split-luciferase Mdm2/MdmX complementation, luminescence; inhibition, % at 8 µM; 330,000 compounds, 3% hits; AID 485346;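 active = inhibition of at least 50% at 8 µM in the primary screen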
# Beta cell apopt: blocks beta cell apoptosis; INS-1E cytokine-induced death, ATP luminescence, 48 h; percent of positive-control rescue, neutral wells zero; protection from apoptosis, % (no concentration beside the values); 300,000 compounds, 0.8% hits;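 active = Every replicate reaches about 75%, or at least half do and their mean reaches it too, limit read from the data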;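 also: higher means more ATP so stronger rescue from cytokine killing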
# Jurkat NFkB inh: inhibitors of the PMA/ionomycin-induced NF-kB reporter in Jurkat cells | PMA/ionomycin-induced NF-kB luciferase reporter, luminescence | 330,000 compounds, 0.53% hits | inhibition, % at 4 µM; in the data active = inhibition above about 50%
# 697 NFkB inh: lowers PMA/ionomycin-induced NF-kB signal in 697 B cells. 697 B-cell NF-kB luciferase reporter, 16 h. inhibition, % at 4 µM. 330,000 compounds, 0.33% hits. AID 435022; in the data active = inhibition above about 35%
# NTR1 agonist: activates human neurotensin receptor 1. NTR1-U2OS beta-arrestin-GFP spot imaging, agonist mode. activation, % at 20 µM. 330,000 compounds, 0.17% hits. AID 493036;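 active = activation at or above 40% of the spot to cytoplasm intensity ratio, with at least 20 cells analyzed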
# Target sequence (P30989 whole entry, looked up): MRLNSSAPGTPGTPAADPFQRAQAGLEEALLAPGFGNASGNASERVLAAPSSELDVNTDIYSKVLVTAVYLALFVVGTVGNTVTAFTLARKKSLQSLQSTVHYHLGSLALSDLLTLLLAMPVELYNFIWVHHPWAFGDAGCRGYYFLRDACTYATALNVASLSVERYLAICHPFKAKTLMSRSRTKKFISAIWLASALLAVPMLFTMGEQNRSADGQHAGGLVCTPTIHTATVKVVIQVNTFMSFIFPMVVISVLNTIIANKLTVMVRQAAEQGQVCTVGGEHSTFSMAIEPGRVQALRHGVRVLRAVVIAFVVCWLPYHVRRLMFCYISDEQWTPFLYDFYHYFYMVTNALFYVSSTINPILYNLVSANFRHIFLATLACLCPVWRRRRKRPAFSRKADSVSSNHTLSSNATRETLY
# Mdm2-MdmX conf: human Mdm2/MdmX binding inhibition, confirmed | AID 489028 | inhibition, % at 8 µM | shares compounds with Mdm2-MdmX inh | luminescent assay | 10,000 compounds, 55% hits; in the data active = inhibition above about 40%
# Full FLuc ctr: full-length luciferase inhibition in Mdm2/MdmX counter-screen; shares compounds with Mdm2-MdmX inh; SaOS-2 full-length luciferase counterscreen, luminescence; inhibition, % at 8 µM; 6,200 compounds, 77% hits; AID 504607;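 active = mean inhibition at 8 µM reaching about 37%, which flags the compound as non-specific, limit read from the data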;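 also: p53-null SaOS-2 cells with luciferase driven by a doxycycline-inducible promoter; compound on cells about two nights before reading with doxycycline added after day one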
# Hits are given with their value; i = inactive; nt = not tested or not shown.
SMILES,Bfl-1 A1 inh,Mdm2-MdmX inh,Beta cell apopt,Jurkat NFkB inh,697 NFkB inh,NTR1 agonist,Mdm2-MdmX conf,Full FLuc ctr
Cc1cccn2c(=O)c(C=NCCO)c(Nc3ccc(Cl)cc3)nc12,i,53.1,i,i,i,i,i,nt
COc1cc(N=C2C(=O)N3c4c(cccc42)C(C)=CC3(C)C)cc(OC)c1,i,i,nt,i,i,i,nt,nt
O=C(COC(=O)c1c[nH]c2ccccc12)NC1CCCCC1,i,i,i,i,i,i,nt,nt
COc1ccc(C(=O)O/N=C(\N)c2ccccc2Cl)cc1OC,i,86,i,i,i,i,44,112
CCN(Cc1ccccc1)C(=O)CS(=O)(=O)c1ccccc1,i,i,i,i,i,i,nt,nt
COC(=O)c1c(NC(=O)C(=O)NCCCN2CCOCC2)sc2c1CCCC2,i,i,nt,i,i,i,nt,nt
Cc1cccn2c(=O)c3cc(C(=O)NCCc4ccccc4)c(=N)n(CCCn4ccnc4)c3nc12,i,51,i,i,i,i,i,nt
COC(=O)COc1coc(CN2CCN(c3cccc(Cl)c3)CC2)cc1=O,i,i,nt,i,i,i,nt,nt
O=C(CCN1C(=O)/C(=C/c2ccccc2Cl)SC1=S)NCCc1ccc(O)cc1,i,78,i,i,i,i,i,48
Cc1c(CCC(=O)NC2CC2)c(=O)oc2cc(O)ccc12,i,i,nt,i,i,i,nt,nt
CCN1CCN(C(=O)C2CC(=O)N(c3ccc(Cl)cc3)C2)CC1 (centres undefined),i,i,i,i,i,i,nt,nt
CCCCN1C(=O)c2ccc(C(=O)NC3(C)CCS(=O)(=O)C3)cc2C1=O (centres undefined),i,i,i,i,i,i,nt,nt
CC(C)(C)c1ccc(C(=O)Nc2ccc(NC(=O)c3ccco3)cc2)cc1,i,51,nt,i,i,i,i,nt
CCC(C)c1ccccc1OCC(=O)NN1C(=O)c2ccccc2C1=O (centres undefined),i,i,i,i,i,i,nt,nt
CCN1CCN(CCNC(=O)c2cc(Cl)c(NC(=O)C3=C(C)OCCS3)cc2OC)CC1,i,i,i,i,i,i,nt,nt
CC(C)[C@H](CO)Nc1nc(NCc2ccc(S(N)(=O)=O)cc2)c2ncn(C(C)C)c2n1,i,79,i,i,i,i,64,51
COc1cc(/C=C/C(=O)OCC(=O)NCc2ccco2)ccc1O,i,53.7,i,i,i,i,44.5,82.6
O=c1[nH]nc(-c2ccccc2)c2ccccc12,i,i,i,i,i,i,nt,nt
O=C(N/N=C/c1c(O)ccc2ccccc12)c1ccc(CO)nc1,i,69.0,nt,i,i,i,65.9,36.1
COc1cc(/C=C2\COC/C(=C\c3ccc(O)c(OC)c3)C2=O)ccc1O,i,100.3,i,i,i,i,100.1,53.0
O=C1c2ccccc2N[C@@H]2C=CC[C@@H]2N1O,nt,i,nt,nt,i,i,nt,nt
CCC1CCCCN1CCCNC(=O)c1cc2c(=O)oc3ccc(C)cc3c2s1 (centres undefined),i,54,i,i,i,i,i,nt
c1ccc(C[C@H]2CNCCN2CC2(c3ccccc3)CC2)cc1,i,i,i,i,i,i,nt,nt
O=C(CN(C(=O)c1csnn1)c1ccccc1C(F)(F)F)NC1CCCCC1,i,i,i,i,i,i,nt,nt
COc1ccc(-c2cc(C(=O)Nc3ccc(F)cc3F)no2)cc1,i,i,i,i,i,i,nt,nt
SMILES,Bfl-1 A1 inh,Mdm2-MdmX inh,Beta cell apopt,Jurkat NFkB inh,697 NFkB inh,NTR1 agonist,Mdm2-MdmX conf,Full FLuc ctr
COc1ccc(C(=O)O/N=C(\N)c2ccc(OC)c(OC)c2)c(OC)c1,i,75,i,i,i,i,i,nt
O=c1oc(-c2ccccc2)cc(Cl)c1Cl,i,94.3,i,i,i,i,81.5,i
Cc1ccc(NC(=O)C2=CC(c3cccs3)=NS(=O)(=O)N2C)cc1,nt,53,i,i,i,i,i,nt
COC(CNS(=O)(=O)c1ccc(S(=O)(=O)NC2CC2)cc1)OC,i,i,i,i,i,i,nt,nt
COc1ccc2ccccc2c1CNC(C)c1ccccc1 (centres undefined),i,i,i,i,i,i,nt,nt
COc1cc(/C=C(\C#N)c2ccccn2)ccc1OCC(=O)Nc1ccc(Br)cc1,i,100,i,i,i,i,94,i
Cc1c(N=C2N=C(NC(=O)c3ccc(F)cc3)c3ccccc32)c(=O)n(-c2ccccc2)n1C,i,81,i,i,i,i,i,nt
COCCCNC(=O)C(=O)NCC1CCCN1S(=O)(=O)c1cccs1 (centres undefined),i,i,i,i,i,i,nt,nt
COc1ccc(C2=NN(C(=O)/C=C/c3ccccc3)C(c3ccccc3)C2)c(OC(C)=O)c1 (centres undefined),i,58,i,i,i,i,i,nt
S=c1[nH]nc(-c2cc(-c3ccccc3)n[nH]2)n1/N=C/c1ccccc1,i,i,i,i,i,i,nt,nt
Cc1cc(Nc2cccc([N+](=O)[O-])c2)c2ccccc2n1,i,i,i,i,i,i,nt,nt
COc1cc(-c2noc(C)c2C#Cc2ccc(N)cc2)cc(OC)c1OC,i,89,i,i,i,i,70,89
CCOc1ccc(S(=O)(=O)NCCCn2ccnc2)cc1,i,i,i,i,i,i,nt,nt
Cc1ccc(CNCc2cc3c(C(C)(C)C)nn(-c4ccccc4)c3[nH]c2=O)cc1,i,50.0,i,i,i,i,i,nt
CCCOCc1ccc(O)c2ncccc12,i,75,107,i,i,i,56,i
COc1ccc(C(C(=O)NC2CCCC2)N(C(=O)c2ccoc2C)c2ccc(C)cc2)cc1 (centres undefined),i,i,i,i,i,i,nt,nt
COc1ccc(-c2ccc(SCC(=O)N3CCN(c4ccccc4)CC3)nn2)cc1,i,52,i,i,i,i,i,nt
O=C(CCl)N1N=C(c2cccs2)CC1c1ccco1 (centres undefined),i,100,i,i,i,i,99,53
Cc1cccc(N2CCN(C(=O)c3cn(C)c(=O)c4c3c3ccccc3n4C)CC2)c1C,i,59.4,i,i,i,i,44.5,64.0
